Experimental data published in PubChem BioAssay (NCI).
About 79,000 compounds went through this panel and 15% of them were active in at least one assay; those are over-represented in the sample as a whole. Values without a mark were called inactive. The source made the active and inactive calls. No stated cut-off is given here; in the data, active means growth inhibition above about 70%; inactive means the rest.

Assay: NCI Yeast Anticancer Drug Screen. Data for the mlh1 rad18 strain (AID 175)
Details: S. cerevisiae mlh1 rad18 strain growth inhibition; at 50.0 µM; hits give high values
In short: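 Vehicle-treated cultures served as the reference for growth inhibition in a yeast strain carrying DNA damage repair alterations exposed to each compound.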

Compound	growth inhibition
CC(C)C1CCC2(CC1)CCN(CCCN(C)C)CC2	-7.65%
CC1=CC(=O)OC(=O)/C1=C/c1ccc(N(C)C)cc1	-9.4%
CCN(CC)c1ccc2cc(-c3nc4ccccc4[nH]3)c(=O)oc2c1	2.55%
C1=C(c2ccccc2)NC2=N[C@H]3CCCC[C@@H]3N2C1c1ccccc1 (stereo not given in full)	91.5% (active)
Cc1cc2c(c(C)c1O)C(C)(C)CN2C(=O)C(C)(C)C	-10.9%
COC(=O)CCCC(NC(=O)c1ccc([N+](=O)[O-])cc1)C(=O)OC (stereo not given)	14.9%
Cc1[nH]c2ccc([N+](=O)[O-])cc2c1C	38.4%
Nc1cn(Cc2ccccc2)c(=O)n(Cc2ccccc2)c1=O	-23.6%
CN1CCC(OC(=O)C(O)C2CCCCC2)CC1 (stereo not given)	41.8%
CC(C=O)C1CCCCC1 (stereo not given)	5.6%
Cc1ccc(NC(=O)Nc2cccc(Cl)c2C)cc1C	-15.9%
C/C(=C/c1c(C)[nH]c(=O)[nH]c1=O)C(=O)O	-3.75%
CCN(CC)Cc1cc(Nc2nc(/C=C/c3ccccc3)nc3ccccc23)ccc1O	-14.6%
O=[N+]([O-])c1ccc(OCCO)c([N+](=O)[O-])c1	10%
O=C(O)c1ccccc1/C=N\NC1=NCCCCN1	-18.4%
COc1ccc(-c2onc(-c3ccc([N+](=O)[O-])cc3)c2C2=NCCCN2)cc1	-20.3%
COCn1c2ccc(OC(C)=O)cc2c2c(=O)oc(N(C)C)nc21	-11.7%
O=C(CCl)OCC(CCl)OC(=O)CCl (stereo not given)	0.6%
CC(C)Cn1cnc2c(Cl)nc3ccccc3c21	-11.8%
CCOC(=O)c1nc(SC)sc1NC(=O)c1ccc(OC)cc1	-4.65%

Compound	growth inhibition
CC1(C)C=Cc2c(ccc(C(=O)Cc3ccccc3)c2O)O1	23.1%
C=CCN1C(C)(C)NC(=S)C1(C)C	-2.35%
CCOC(=O)COc1cc2c(cc1C(C)c1cc(OC)c(OC)c(OC)c1)OCO2 (stereo not given)	10.9%
CCN(CC)c1ncnc2n[nH]nc12	3.45%
C/C(=C(/C)c1cc[n+](C)cc1)c1cc[n+](C)cc1	68.5%
O=C(O)c1ccc(Cl)cc1[N+](=O)[O-]	25.1%
CCOc1ccc(CCC(=O)O)cc1	12.1%
CCOc1ccc(C(=O)C=O)cc1	27.2%
CC1(C)C(N)C(C)(C)C1N (stereo not given)	2.3%
CCOC(=O)c1c(OC)c(-c2ccccc2)c(=O)n2c3ccccc3n(C)c12	9.9%
CC1=C(O[Si](C(C)C)(C(C)C)C(C)C)C2CC1(OS(=O)(=O)C(F)(F)F)[C@H]1C(=O)N(c3ccccc3)C(=O)[C@@H]21 (stereo not given in full)	-20.9%
O=S1(=O)C(c2ccccc2)C(N2CCCCC2)C1C1CC2c3ccccc3C1c1ccccc12 (stereo not given)	30.2%
c1cc(N2CCOCC2)ccc1Cc1ccc(N2CCOCC2)cc1	-13.1%
Nc1nc(N)c(N2CCN(Cc3ccccc3)CC2)c(Cl)n1	27.4%
C=Cn1c2ccccc2c2ccccc21	-0.55%
CC(C)[C@@H]1CC[C@@H](C)C[C@H]1OC(=O)c1c2n(c3ccccc13)C[C@H]1OC(C)(C)O[C@@H]21	-46.2%
CC1(C)CO/C(=C/C(=O)c2ccccc2)N1C(=O)c1ccccc1	-0.45%
Nc1nc(N)c2c(n1)NCN(OCOc1ccc(Cl)cc1)C2	1.55%
CCC(C(=O)O)C(=O)O.[NH-]CC1CCCC[N-]1.[Pt+2]	-34.7%
CC1=NN(C(=O)c2ccccc2O)C(=O)/C1=C/c1cccc([N+](=O)[O-])c1	33.8%
